Holding throughout (test): NCI-60 one-dose screen, 48 h (100 = growth as untreated, 0 = no growth, -100 = all killed)
Holding throughout (details): 10 µM unless noted

Assay [1] has as its system T-47D breast.
Assay [2] relates to BT-549 breast.
For assay [3], the system named is MDA-MB-435 melanoma.
For assay [4], the system named is SW-620 colon.
Assay [5] has as its system MCF7 breast.
Assay [6] relates to HCT-116 colon.
Assay [7] deals with HCC-2998 colon.
For assay [8], the system named is KM12 colon.

Structures are written as SMILES. Compounds without any hit were thinned out: in the full panel of roughly 83,000, 20% have a hit.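 A percent growth of 40 corresponds to 60% growth inhibition; 0 means no net growth; -100 means all cells died. Active threshold: below 10.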 Unmarked numbers belong to inactive results. Active and inactive are the calls of the source.

Consider `CC[C@]12C=CCN3CC[C@]4(C(=C(C(=O)OC)C1)Nc1cc5c(cc14)[C@@H]1[C@H](O5)[C@@H](O)[C@@]4(CC)CC(C(=O)OC)=C5Nc6cc(OC)ccc6[C@@]56CCN1[C@@H]46)[C@@H]32`, for which the growth is 9.28% (active) in assay [1]; 37.8% in assay [2]; -12.5% (active) in assay [3]; 3.27% (active) in assay [4]; 6.01% (active) in assay [5]; -87.2% (active) in assay [6]. Moreover, the values for the growth in assay [7] and in assay [8] were -58.7% (active) and 9.56% (active), respectively.
Take `COc1ccc(/C=N\NC(=O)c2ccc3nc(-c4ccc(Br)cc4)[nH]c3c2)cc1`: the growth is 55.8% in assay [1]; 65.8% in assay [2]; 35.5% in assay [3]; 23.5% in assay [4]; 15.8% in assay [5]; 12.5% in assay [6]. Also, the growth in assay [7] is 59.4%; in assay [8], 25.9%.
In the case of `C/C(=N/Nc1nc(N/N=C(/C)c2ccc([N+](=O)[O-])cc2)nc(N2CCOCC2)n1)c1ccc([N+](=O)[O-])cc1`, the growth in assay [1] is 54.9%; in assay [2], 67.3%; in assay [3] it was 85%; in assay [4] it was 95.5%; in assay [5], 74.1%; in assay [6], 70.6%. The growth in assay [7] is 96%; in assay [8] it was 82.2%.
Turning to `Cc1ccc(/C=C/c2nn3c(-c4ccco4)nnc3s2)cc1`, the growth in assay [1] is 92.9%; in assay [2], 99.2%; in assay [3], 97.1%; in assay [4], 102%; in assay [5], 89.5%; in assay [6], 112%. Also, the growth in assay [7] is 114%; in assay [8] it was 103%.
For `Cc1ccc(-n2cc(/C=C/C(=O)c3ccc(S(C)(=O)=O)cc3)c(-c3ccc(S(C)(=O)=O)cc3)n2)cc1`, the growth in assay [1] was 105%; in assay [2] it was 91.5%; in assay [3], 31.4%; in assay [4], 64.9%; in assay [5] it was 64.8%; in assay [6], 53.4%. Further, the growth in assay [7] is 107%; in assay [8], 59.5%.
In the case of `CCOC(=O)C1=C(C)Nc2nnc(Nc3ccccc3)n2C1c1ccccc1` (stereo not given), the growth in assay [1] was 58.2%; in assay [2], 84%; in assay [3] it was 86.8%; in assay [4] it was 35.2%; in assay [5] it was 55.7%; in assay [6], 7.91% (active). In addition, the growth in assay [7] was 105%; in assay [8], 94.7%.
For the compound `CC[C@@](C)(NC(=O)C(C)(C)NC(=O)[C@@H](NC(=O)[C@@H]1CCCN1C(=O)C(C)(C)NC(=O)[C@H](CC(C)C)NC(=O)CNC(=O)C(C)(C)NC(=O)[C@@H](NC(=O)C(C)(C)NC(=O)[C@H](CCC(N)=O)NC(=O)[C@H](C)NC(=O)C(C)(C)NC(=O)[C@H](C)NC(=O)C(C)(C)NC(=O)[C@H](C)NC(=O)C(C)(C)NC(C)=O)C(C)C)C(C)C)C(=O)N[C@@H](CCC(N)=O)C(=O)N[C@@H](CCC(N)=O)C(=O)N[C@H](CO)CC1CCCCC1`, the growth in assay [1] was 12.2% [5 µM]; in assay [2] it was -74.3% [5 µM] (active); in assay [3] it was 12.4% [5 µM]; in assay [4], 49.1% [5 µM]; in assay [5], 8.62% [5 µM] (active); in assay [6], 12.4% [5 µM]. The growth was 28.9% [5 µM] in assay [7] and 34.8% [5 µM] in assay [8].
`COC1=C(c2ccccc2)C(=O)C(OC)=C(c2ccccc2)C1=O`: the growth in assay [1] is 60.9%; in assay [2], 104%; in assay [3], 93.7%; in assay [4] it was 98.8%; in assay [5] it was 85.2%; in assay [6], 96.3%. Also, the growth in assay [7] is 94.4%; in assay [8] it was 98.6%.
On to `O=C(NNc1nc2cc(F)c(F)cc2n2cccc12)c1ccncn1`, for which the growth in assay [1] was 15.1%; in assay [2], 28.7%; in assay [3] it was 33%; in assay [4], 23.5%; in assay [5], 6% (active); in assay [6], 20.4%. Also, the values for the growth in assay [7] and in assay [8] were 53.3% and 21.4%, respectively.
With `C(=C(\C1=NCCN1)n1cnc2ccccc21)/c1cccc2ccccc12`, the growth in assay [1] was 82.4%; in assay [2], 107%; in assay [3] it was 74%; in assay [4], 102%; in assay [5] it was 57.3%; in assay [6], 88%. Moreover, the growth in assay [7] is 92.9%; in assay [8], 42.5%.
In the case of `CNC(=O)c1cc(Oc2ccc3nc(NC(=O)c4ccc(CN5CCCN(C)CC5)c(C(F)(F)F)c4)sc3c2)ccn1`, the growth was 7.14% (active) in assay [1]; 83.2% in assay [2]; -8.88% (active) in assay [3]; -70.9% (active) in assay [4]; -38.9% (active) in assay [5]; 5.99% (active) in assay [6]. The growth in assay [7] was 4.85% (active); in assay [8], 30.3%.
With `CS(=O)c1nccc(-c2c(-c3ccc(F)c(OCCc4ccc(F)cc4)c3)nc3sccn23)n1` (stereo not given), the growth in assay [1] is -41.9% (active); in assay [2] it was 92.8%; in assay [3], 99.5%; in assay [4], -5.23% (active); in assay [5] it was -46.4% (active); in assay [6] it was -59.9% (active). Moreover, the growth is 17.8% in assay [7] and 78.3% in assay [8].
Take `CCN1C(=O)N(CC)C2SC(N/N=C/C=C/c3ccccc3OC)=NC21` (stereo not given): the growth in assay [1] is 67.3%; in assay [2], 18.7%; in assay [3] it was -16.7% (active); in assay [4] it was 20.4%; in assay [5], 12.9%; in assay [6], 6.23% (active). Moreover, the growth in assay [7] is 8.41% (active); in assay [8] it was 11.6%.
In the case of `CCOC(=O)C1=C(C)Nc2nc3ccccc3n2C1c1ccccc1` (stereo not given), the growth is 95.5% in assay [1]; 101% in assay [2]; 96.6% in assay [3]; 87.8% in assay [4]; 87.8% in assay [5]; 69.1% in assay [6]. The growth in assay [7] was 114%; in assay [8], 98.1%.
As for `COc1ccc2c(ccn2C(=O)N2c3ccccc3Sc3ccccc32)c1`, the growth in assay [1] was 23%; in assay [2], 34.3%; in assay [3] it was -18.9% (active); in assay [4], 16.8%; in assay [5] it was 29.6%; in assay [6], 31.6%. Also, the growth was 48.9% in assay [7] and 24.2% in assay [8].

Values taken from PubChem BioAssay (NCI).
